A short description of assay [1]: ATG_CRE_CIS: Attagene CIS-FACTORIAL HepG2 Assay for human cAMP Responsive Element (CRE) binding protein 3 (AID 2282926). The note with it: HepG2 CRE cis-reporter, Attagene multiplexed mRNA; actives raise or lower the signal. In short, it runs like this:
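Assay format: transient reporter transfection of HepG2, 24 h treatment, total RNA isolation with DNase I step. Reporter abundance read by fluorescence after PCR and capillary separation; DMSO-normalised gain or loss fitting.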

The target in assay [2] is CCAAT/enhancer-binding protein beta (Homo sapiens) (UniProt P17676). In words: ATG_C_EBP_CIS: Attagene CIS-FACTORIAL HepG2 Assay for human CCAAT/Enhancer Binding Protein (C/EBP) beta (AID 2282927). The settings on record: HepG2 Attagene cis-factorial transcription factor reporter; actives raise or lower the signal. In a few lines:
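Following a 24 h incubation with test chemical, transfected HepG2 cells yielded RNA whose reporter transcripts were quantified by RT-PCR and fluorescent capillary electrophoresis, with DMSO serving as baseline for bidirectional fitting.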

Assay [3] in a line: ATG_CMV_CIS: Attagene CIS-FACTORIAL HepG2 Assay for human CMV (Internal Marker) (AID 2282928).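 Further: endpoint acts as a background internal control marker rather than a target.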 The note with it: HepG2 CMV promoter reporter, transcription factor profiling; actives raise or lower the signal. In a few lines: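 Fluorescence intensity of RT-PCR-derived reporter fragments, resolved by capillary electrophoresis, gives the signal. HepG2 liver cells bearing transfected cis-element reporters were treated 24 h; activity in either direction was fit relative to DMSO-treated controls.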

A short description of assay [4]: ATG_DR4_LXR_CIS: Attagene CIS-FACTORIAL HepG2 Assay for human Liver X Receptor (LXR), DR4 submotif (AID 2282929). The settings on record: HepG2 Attagene DR4 cis-reporter, mRNA transcription; actives raise or lower the signal. In short, it runs like this: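 Cells were transfected with multiple reporter transcription units, exposed to chemicals for 24 hours, then lysed for RNA. Reporter mRNA induction was measured by RT-PCR with capillary electrophoresis detection and fitted in both directions relative to DMSO.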

For assay [5], the target named is Aryl hydrocarbon receptor (Homo sapiens) (UniProt P35869). As to the kind of experiment: ATG_Ahr_CIS: Attagene CIS-FACTORIAL HepG2 Assay for human Aryl Hydrocarbon Receptor (Ahr) (AID 2282930). The note with it: HepG2 AhR cis-factorial reporter transcription; actives raise or lower the signal. In a few lines: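 Values derive from bidirectional fitting against DMSO negative control. Underlying signal: cis-element reporter mRNA in transiently transfected HepG2, harvested 24 h post-dose and measured by RT-PCR plus capillary electrophoresis.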

Assay [6] in a line: ATG_AP_1_CIS: Attagene CIS-FACTORIAL HepG2 Assay for human Activator Protein 1 (AP-1) (AID 2282931). The note with it: HepG2 Attagene cis-factorial AP-1 reporter mRNA; actives raise or lower the signal. In short, it runs like this: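 Endogenous transcription-factor activity in human HepG2 liver cells is read through a cis-promoter reporter transcript, sampled 24 h after dosing. Detection uses RT-PCR with capillary electrophoresis; values come from bidirectional fitting relative to DMSO.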

A short description of assay [7]: ATG_AP_2_CIS: Attagene CIS-FACTORIAL HepG2 Assay for human Activator Protein 2 (AP-2) (AID 2282932). The settings on record: HepG2 AP-2 cis-reporter, Attagene transcription factor profiling; actives raise or lower the signal. In a few lines: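 Cells (HepG2) transfected with promoter-driven reporter constructs, treated 24 h. Total RNA reverse-transcribed, reporter cDNA PCR-amplified, FAM-labelled by primer extension, digested, resolved by capillary electrophoresis. Activity fitted both directions versus DMSO.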

Assay [8] can be described thus: ATG_BRE_CIS: Attagene CIS-FACTORIAL HepG2 Assay for human Bone Morphogenetic Protein (BMP) Response Element (BRE) (AID 2282933). The note with it: HepG2 BMP response element reporter, Attagene transcription factor profiling; actives raise or lower the signal. In a few lines:
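A HepG2 multiplex reporter system measured inducible reporter mRNA 24 h post-dosing. Detection: RT-PCR, 6-FAM primer extension, HpaI digestion, capillary electrophoresis. Activity fitted bidirectionally relative to DMSO.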

The target in assay [9] is Retinoic acid receptor alpha (Homo sapiens) (UniProt P10276). As to the kind of experiment: ATG_DR5_RAR_CIS: Attagene CIS-FACTORIAL HepG2 Assay for human Retinoic Acid Receptor Alpha (RARE), DR5 submotif (AID 2282934).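 On AC50: reporter responds to endogenous RAR alpha beta and gamma in HepG2 not RARA alone.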 The settings on record: HepG2 Attagene cis-factorial RARE DR5 reporter, mRNA; actives raise or lower the signal. In a few lines:
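Endpoint fitted in both directions relative to DMSO as negative control. It reflects DR5 cis-element reporter mRNA induction in transiently transfected HepG2 cells, measured 24 h after dosing through RT-PCR and fluorescent capillary electrophoresis.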

Assay [10] addresses Transcription factor E2F1 (Homo sapiens) (UniProt Q01094). In words: ATG_E2F_CIS: Attagene CIS-FACTORIAL HepG2 Assay for human E2F Transcription Factor 1 (AID 2282935). The settings on record: HepG2 Attagene cis-reporter, E2F reporter RNA transcripts; actives raise or lower the signal. In short, it runs like this:
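First, HepG2 cells were transfected with reporter transcription units. Next, they were dosed for 24 h. Then RNA was isolated, converted to cDNA, PCR-amplified, FAM-labeled, HpaI-digested and analyzed by capillary electrophoresis.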

Assay [11] is described as follows: ATG_E_Box_CIS: Attagene CIS-FACTORIAL HepG2 Assay for human Enhancer Box (E-box) (AID 2282936). The note with it: HepG2 E-box cis-reporter transcription, actives raise or lower the signal. In a few lines: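 Endogenous transcription factor activity was sensed in human HepG2 liver cells through transfected cis-promoter reporter units. After 24 h of dosing, total RNA was reverse-transcribed and reporter cDNA resolved by capillary electrophoresis.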

A short description of assay [12]: ATG_M_61_CIS: Attagene CIS-FACTORIAL HepG2 Assay for M61 Transcription Factor (Internal Marker) (AID 2282937). The note with it: HepG2 Attagene CIS-FACTORIAL M61 internal marker reporter; actives raise or lower the signal. In short, it runs like this: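 Cells were transfected with reporter units under cis-regulatory promoters, treated with chemicals for 24 h, then lysed for RNA. Reporter transcripts were quantified by RT-PCR and capillary electrophoresis, and activity was fitted bidirectionally against DMSO.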

Assay [13] is described as follows: ATG_EGR_CIS: Attagene CIS-FACTORIAL HepG2 Assay for human Early Growth Response 1 (EGR1) (AID 2282938). The note with it: HepG2 Attagene CIS-FACTORIAL EGR reporter mRNA; actives raise or lower the signal. In a few lines: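 Endogenous TF activity in HepG2 liver cells was gauged through cis-promoter reporter constructs transiently transfected. After 24 h dosing, reporter mRNA was quantified by RT-PCR and capillary electrophoresis, and curves fitted in both directions versus DMSO.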

Assay [14] can be described thus: ATG_M_19_CIS: Attagene CIS-FACTORIAL HepG2 Assay for M19 Transcription Factor (Internal Marker) (AID 2282939). The note with it: HepG2 Attagene CIS-FACTORIAL M19 internal marker reporter; actives raise or lower the signal. In short, it runs like this: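 Chemical-treated HepG2 (24 h) with MRTU constructs; reporter transcripts detected by fluorescent RT-PCR fragment analysis on capillary electrophoresis. Internal background marker, DMSO as baseline.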

Assay [15] can be described thus: ATG_Ets_CIS: Attagene CIS-FACTORIAL HepG2 Assay for human Erythroblast Transformation Specific (ETS) (AID 2282941). The settings on record: HepG2 ETS cis-reporter transcription, actives raise or lower the signal. In short, it runs like this: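 Multiplexed reporter transcript profiling: HepG2, 24 h treatment, total RNA to cDNA, PCR, 6-FAM labelling, HpaI cut, capillary electrophoresis. Gain- or loss-of-signal fitted against DMSO.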

In assay [16] the target is Hepatocyte nuclear factor 3-beta (Homo sapiens) (UniProt Q9Y261). In words: ATG_FoxA2_CIS: Attagene CIS-FACTORIAL HepG2 Assay for human Forkhead box A2 (FOXA2) (AID 2282942). The note with it: HepG2 cis-reporter transcription factor activity, 24 h; actives raise or lower the signal. In a few lines:
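Endogenous transcription factor activity was read in HepG2 cells carrying transiently transfected cis-promoter reporter units. After 24 h dosing, reporter mRNA was quantified by RT-PCR and capillary electrophoresis, and values fitted bidirectionally versus DMSO.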

The nature of assay [17]: ATG_FoxO_CIS: Attagene CIS-FACTORIAL HepG2 Assay for human Forkhead box O (FoxO) (AID 2282943). The settings on record: HepG2 Attagene cis-reporter, FoxO element, mRNA; actives raise or lower the signal. In a few lines: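 Values reflect reporter mRNA induction or loss in HepG2 cells 24 h post-dosing, fitted bidirectionally with DMSO as negative control and baseline. Detection used RT-PCR and fluorescence capillary electrophoresis.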

Assay [18] can be described thus: ATG_GATA_CIS: Attagene CIS-FACTORIAL HepG2 Assay for human GATA Binding Protein (AID 2282944). The settings on record: HepG2 GATA cis-element reporter, Attagene multiplex mRNA; actives raise or lower the signal. In short, it runs like this: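 Transfected cis-reporter HepG2 cells were treated with chemicals for 24 hours. Total RNA was then converted to cDNA, amplified with reporter-specific primers and analysed by fluorescent capillary electrophoresis, using DMSO-treated wells as baseline.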

Assay [19] in a line: ATG_GLI_CIS: Attagene CIS-FACTORIAL HepG2 Assay for human Zinc Finger Protein GLI1 (AID 2282945). The note with it: HepG2, Attagene cis-factorial reporter mRNA, GLI element; actives raise or lower the signal. In a few lines: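 HepG2 cells transiently transfected with cis-promoter multiplexed reporter units report endogenous transcription factor activity. After 24 h chemical exposure, reporter mRNA was quantified by RT-PCR, 6-FAM labelling, HpaI digestion and capillary electrophoresis, with bidirectional fitting against DMSO.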

The source made the active and inactive calls. How the source made its calls: active means hit-call score of the fitted dose curve at least 0.9, where 1 is the maximum; inactive means score below 0.9.

Here are results for seven compounds from PubChem BioAssay (EPA / NIEHS).

Broadly, the AC50 is the midpoint of the concentration-response curve, whichever way the signal moves.

Aryl hydrocarbon receptor (Homo sapiens), sequence (P35869 whole entry, looked up): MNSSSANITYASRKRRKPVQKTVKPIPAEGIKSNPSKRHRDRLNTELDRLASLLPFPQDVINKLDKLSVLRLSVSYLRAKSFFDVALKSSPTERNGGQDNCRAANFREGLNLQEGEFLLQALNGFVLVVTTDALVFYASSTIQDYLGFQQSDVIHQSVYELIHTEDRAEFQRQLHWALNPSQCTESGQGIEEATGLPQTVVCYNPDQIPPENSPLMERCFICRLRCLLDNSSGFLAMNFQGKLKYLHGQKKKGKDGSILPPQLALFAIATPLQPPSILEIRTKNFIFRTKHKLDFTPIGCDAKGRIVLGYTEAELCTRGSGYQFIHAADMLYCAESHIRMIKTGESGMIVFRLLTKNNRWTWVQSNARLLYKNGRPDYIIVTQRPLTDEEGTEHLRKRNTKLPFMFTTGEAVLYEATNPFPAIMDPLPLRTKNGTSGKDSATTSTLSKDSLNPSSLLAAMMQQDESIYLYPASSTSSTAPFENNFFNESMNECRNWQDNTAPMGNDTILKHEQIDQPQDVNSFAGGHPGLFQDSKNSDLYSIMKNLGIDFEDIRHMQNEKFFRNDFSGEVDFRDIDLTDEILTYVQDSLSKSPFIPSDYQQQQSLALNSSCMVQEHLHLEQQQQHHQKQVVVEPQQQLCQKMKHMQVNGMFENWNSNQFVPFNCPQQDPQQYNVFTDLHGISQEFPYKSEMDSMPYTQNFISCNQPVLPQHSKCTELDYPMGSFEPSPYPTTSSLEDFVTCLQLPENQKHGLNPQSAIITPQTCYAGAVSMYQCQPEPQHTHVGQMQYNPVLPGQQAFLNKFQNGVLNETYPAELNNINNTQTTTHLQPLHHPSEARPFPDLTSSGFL
Hepatocyte nuclear factor 3-beta (Homo sapiens), sequence (Q9Y261 whole entry, looked up): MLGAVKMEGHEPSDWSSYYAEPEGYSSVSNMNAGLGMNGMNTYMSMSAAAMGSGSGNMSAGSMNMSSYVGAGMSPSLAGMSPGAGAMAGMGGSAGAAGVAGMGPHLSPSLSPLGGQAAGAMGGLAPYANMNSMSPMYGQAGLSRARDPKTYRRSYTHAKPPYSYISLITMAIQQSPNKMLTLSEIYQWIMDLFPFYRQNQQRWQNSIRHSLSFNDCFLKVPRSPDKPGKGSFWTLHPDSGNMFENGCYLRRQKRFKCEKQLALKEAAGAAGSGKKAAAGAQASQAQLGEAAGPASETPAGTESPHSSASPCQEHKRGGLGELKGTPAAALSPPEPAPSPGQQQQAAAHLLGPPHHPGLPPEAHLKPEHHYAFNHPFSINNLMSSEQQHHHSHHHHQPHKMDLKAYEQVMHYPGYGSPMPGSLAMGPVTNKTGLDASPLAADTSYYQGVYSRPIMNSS
CCAAT/enhancer-binding protein beta (Homo sapiens), sequence (P17676 whole entry, looked up): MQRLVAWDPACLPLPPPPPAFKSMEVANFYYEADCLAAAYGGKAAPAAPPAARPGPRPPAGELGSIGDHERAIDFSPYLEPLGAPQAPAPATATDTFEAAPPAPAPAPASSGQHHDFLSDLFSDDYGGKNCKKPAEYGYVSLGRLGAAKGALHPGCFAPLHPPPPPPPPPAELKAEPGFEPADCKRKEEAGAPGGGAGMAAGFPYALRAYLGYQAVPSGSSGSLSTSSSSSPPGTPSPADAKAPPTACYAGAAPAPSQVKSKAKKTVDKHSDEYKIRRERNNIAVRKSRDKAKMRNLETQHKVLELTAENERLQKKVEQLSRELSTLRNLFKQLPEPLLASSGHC
Transcription factor E2F1 (Homo sapiens), sequence (Q01094 whole entry, looked up): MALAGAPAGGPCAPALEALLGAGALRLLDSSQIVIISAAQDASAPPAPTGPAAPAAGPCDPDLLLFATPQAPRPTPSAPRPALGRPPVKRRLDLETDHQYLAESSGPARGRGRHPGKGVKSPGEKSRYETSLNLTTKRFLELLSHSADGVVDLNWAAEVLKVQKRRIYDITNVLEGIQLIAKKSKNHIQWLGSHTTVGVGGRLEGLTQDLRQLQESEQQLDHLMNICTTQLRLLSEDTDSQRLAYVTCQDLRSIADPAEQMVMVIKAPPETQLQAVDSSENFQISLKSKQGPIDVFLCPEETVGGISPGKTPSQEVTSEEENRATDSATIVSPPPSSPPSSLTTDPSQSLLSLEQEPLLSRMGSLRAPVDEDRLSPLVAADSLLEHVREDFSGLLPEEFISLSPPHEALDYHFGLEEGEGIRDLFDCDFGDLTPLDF
Retinoic acid receptor alpha (Homo sapiens), sequence (P10276 whole entry, looked up): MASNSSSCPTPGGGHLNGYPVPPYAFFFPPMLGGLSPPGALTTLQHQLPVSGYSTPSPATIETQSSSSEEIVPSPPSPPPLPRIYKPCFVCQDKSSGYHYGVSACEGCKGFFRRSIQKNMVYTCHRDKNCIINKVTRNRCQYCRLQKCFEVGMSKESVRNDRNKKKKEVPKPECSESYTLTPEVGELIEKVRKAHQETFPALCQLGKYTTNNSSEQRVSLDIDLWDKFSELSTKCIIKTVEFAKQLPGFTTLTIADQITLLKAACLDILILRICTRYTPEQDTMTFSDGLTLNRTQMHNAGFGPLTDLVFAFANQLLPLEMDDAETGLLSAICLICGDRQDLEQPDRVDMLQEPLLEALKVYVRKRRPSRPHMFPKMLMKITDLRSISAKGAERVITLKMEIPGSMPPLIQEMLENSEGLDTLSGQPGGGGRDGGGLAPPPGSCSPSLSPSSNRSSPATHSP

Take `C#CC(C)N(C)C(=O)Nc1ccc(Cl)cc1` (stereo not drawn): the compound was called inactive in [1], in assay [2], in assay [3], in assay [4], in assay [5] and in assay [6]. The result in [7], in assay [8], in assay [9], in [10], in assay [11] and in [12] was inactive. Further, the result in [13], in [14], in assay [15], in assay [16], in assay [17] and in [18] was inactive. Besides, the compound was called inactive in assay [19].

On to `CCc1cc(C(C)(C)C)c(O)c(C(C)(C)C)c1`, for which the outcome in [1], in [2], in assay [5], in assay [7], in assay [8] and in [10] was inactive. The call in assay [12], in [13], in assay [14], in [15], in assay [16] and in [17] was inactive. For the same compound, the compound was called inactive in assay [18] and in [19]. Moreover, the AC50 is 53.9 µM (active) in assay [3]; 23.2 µM (active) in assay [4]; 63.7 µM (active) in assay [6]; 5.23 µM (active) in assay [9]; 24.4 µM (active) in assay [11].

On to `CC(=O)C1(C)CC2=C(CCCC2(C)C)CC1C` (stereo not drawn), for which the result in assay [1], in assay [2], in [8], in assay [10], in [12] and in assay [13] was inactive. Further, the result in [15] and in assay [18] was inactive. For the same compound, the AC50 in assay [3] was 76.8 µM (active); in assay [4], 179 µM (active); in assay [5] it was 126 µM (active); in assay [6] it was 93.3 µM (active); in assay [7], 76.1 µM (active); in assay [9] it was 100 µM (active). Further, the AC50 was 83.2 µM (active) in assay [11]; 157 µM (active) in assay [14]; 181 µM (active) in [16]; 100 µM (active) in assay [17]; 53.8 µM (active) in assay [19].

Take `C=C(C)C(=O)OCC(CC)(COC(=O)C(=C)C)COC(=O)C(=C)C`: the outcome in assay [1], in [2], in assay [3], in assay [4], in assay [5] and in assay [6] was inactive. For the same compound, the outcome in assay [7], in assay [8], in assay [9], in assay [10], in [11] and in [12] was inactive. In addition, the compound was called inactive in [13], in assay [14], in assay [15], in assay [16], in assay [17] and in assay [18]. Also, in [19], the compound was called inactive.

`Nc1ccc(N)c2c1C(=O)c1ccccc1C2=O`: the AC50 in [1] is 3.11 µM (active); in assay [2], 11.3 µM (active); in [5], 1.59 µM (active). For the same compound, the compound was classed as inactive in assay [3], in [4], in assay [6], in assay [7], in assay [8] and in assay [9]. The call in [10], in assay [11], in assay [12], in assay [13], in assay [14] and in assay [15] was inactive. Besides, the call in assay [16], in [17], in [18] and in assay [19] was inactive.

For `CCCCOC(=O)CCCCCCCC(=O)OCCCC`, the call in assay [1], in assay [2], in assay [3], in assay [4], in assay [5] and in [6] was inactive. Also, the outcome in assay [7], in assay [8], in assay [9], in assay [10], in assay [11] and in assay [12] was inactive. Besides, the call in [13], in [14], in [15], in [16], in assay [17] and in assay [18] was inactive. In addition, the outcome in [19] was inactive.

In the case of `CCCCC(CC)COC(=O)c1ccc(O)cc1` (stereo not drawn), the result in assay [1], in assay [2], in assay [3], in [4], in assay [5] and in assay [6] was inactive. Moreover, the call in assay [7], in assay [8], in [9], in [10], in [11] and in [12] was inactive. Besides, the call in assay [13], in assay [14], in assay [15], in assay [16], in assay [17] and in assay [18] was inactive. Moreover, the compound was called inactive in [19].
